Compound activity from PubChem.
Shown are actives, neighbours in structure and some others; about 1.4% of the full set was active somewhere.
E coli Lon inh = inhibits E. coli Lon protease; P0A9M0; purified E. coli Lon protease, fluorescence polarization; inhibition, % at 7.94 µM; actives 0.42% (n = 360,000); AID 602123; in the data active = inhibition above about 13%, passing the limit was not always enough;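 also: 0% = enzyme with probe and DMSO and 100% = no enzyme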
Bcl-xL primary = blocks human Bcl-xL binding to Bim BH3 peptide. inhibition, % at 10.9 µM. Q07817. GST-Bcl-xL / FITC-Bim BH3 peptide fluorescence polarization. AID 2129. actives 0.7% (n = 320,000);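 active = inhibition above the mean of all tested compounds plus 3 SD, cutoff set per campaign, cut at about 30% in these data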;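 also: 0% = DMSO wells and 100% = unlabeled Bim-BH3 peptide competitor; inhibitors lower millipolarization by displacing the labeled peptide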
GLD-1 RNA inh = GLD-1-TGE RNA interaction inhibition (C. elegans). AID 2280. purified GLD-1 + fluorescein TGE RNA, fluorescence polarization. actives 0.44% (n = 320,000). inhibition, % at 5.96 µM. Q17339;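 active = percent inhibition above a per-plate cutoff, the plate mean of test compounds plus 3 SD, cut at about 30% in these data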;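 also: 0% = DMSO wells with GLD-1 and probe and 100% = wells lacking GLD-1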
MEX-5 binding = C. elegans MEX-5 TCR-2 RNA binding activity. Q9XUB2. MEX-5/FITC-TCR2 RNA binding, fluorescence polarization; hits give low values. activity score (negative = inhibition of binding), % at 10 µM. actives 0.38% (n = 300,000);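 active = inhibition past about -25% in most replicates, and total fluorescence under double the plate's negative control median, limit read from the data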;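 also: 0% = DMSO and -100% = 5 µM competing unlabeled TCR2 RNA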
Target sequence (Q9XUB2 whole entry, looked up): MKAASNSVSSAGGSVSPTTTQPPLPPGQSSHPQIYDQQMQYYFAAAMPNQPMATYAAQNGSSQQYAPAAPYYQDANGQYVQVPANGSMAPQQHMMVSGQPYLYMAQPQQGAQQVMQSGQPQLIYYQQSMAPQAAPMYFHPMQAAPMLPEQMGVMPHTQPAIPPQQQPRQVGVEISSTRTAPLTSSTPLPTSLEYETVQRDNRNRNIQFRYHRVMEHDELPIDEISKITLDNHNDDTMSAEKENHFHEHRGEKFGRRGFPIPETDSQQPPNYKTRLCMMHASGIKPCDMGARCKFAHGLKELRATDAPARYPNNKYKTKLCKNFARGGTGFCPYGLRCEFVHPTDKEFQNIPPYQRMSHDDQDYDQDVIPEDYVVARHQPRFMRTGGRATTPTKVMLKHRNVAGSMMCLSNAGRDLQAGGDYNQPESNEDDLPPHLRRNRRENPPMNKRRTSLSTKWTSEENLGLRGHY
MCL1-BIM inh = MCL1-BIM-BH3 interaction inhibition (human). Q07820. GST-MCL1 / FITC-Bim-BH3 fluorescence polarization. inhibition, % at 10.9 µM. actives 0.68% (n = 320,000). AID 2057;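 active = inhibition above the mean inhibition of all tested compounds plus 3 SD, set per campaign, cut at about 40% in these data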;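 also: 0% = DMSO wells and 100% = unlabeled Bim-BH3 peptide control; higher means more loss of mP so more displacement of Bim peptide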
Bcl-xL conf = Bcl-xL (human) inhibition, MCL1 counter-screen confirmation; shares compounds with MCL1-BIM inh; GST-Bcl-xL / FITC-Bim BH3 peptide FP binding; inhibition, % at 10.9 µM; actives 54% (n = 1,700);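 active = inhibition above a cutoff equal to the mean inhibition of all tested compounds plus 3 SD, cut at about 30% in these data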;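 also: 0% = DMSO wells and 100% = unlabeled Bim BH3 control peptide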
MCL1 BIM confirm = MCL1-BIM-BH3 interaction inhibition, confirmation | AID 2168 | GST-MCL1 / FITC-Bim-BH3 fluorescence polarization | inhibition, % at 10.9 µM | shares compounds with MCL1-BIM inh | actives 61% (n = 1,700);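 active = inhibition above the average of all tested compounds plus 3 SD, cut at about 40% in these data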;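 also: 0% = DMSO wells and 100% = unlabeled Bim-BH3 control peptide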
An asterisk follows results filed as active.

Screening CCOC(=O)C(C(=O)OCC)c1cc(Br)c2noc3c2c1C(=O)c1ccccc1-3 returned E coli Lon inh -7, Bcl-xL primary 176*, GLD-1 RNA inh 171*, MEX-5 binding -32*, MCL1-BIM inh 196*, Bcl-xL conf 145* and MCL1 BIM confirm 148*.
Screening Cc1noc(C)c1C(=O)N(C)CC(=O)Nc1ccc(F)c(F)c1F returned E coli Lon inh -8, Bcl-xL primary -3, GLD-1 RNA inh 5, MEX-5 binding -1 and MCL1-BIM inh -2.
Screening Cc1cc(/C=C\c2ccc3cc(N(C)C)ccc3[n+]2C)c(C)n1-c1ccccc1 returned E coli Lon inh -5, Bcl-xL primary 54*, GLD-1 RNA inh 139*, MCL1-BIM inh 132*, Bcl-xL conf 41* and MCL1 BIM confirm 101*.
For CN1/C(=C/C=C(/C#N)C(N)=O)C(C)(C)c2ccccc21 the results were E coli Lon inh -66, Bcl-xL primary -24, GLD-1 RNA inh -44, MEX-5 binding 9 and MCL1-BIM inh -47.
CCCc1nc2cc(C)c(Br)c(C)n2c1Cc1ccccc1OC was read as E coli Lon inh 4.
Screening COc1ccc2ccc3c(c2c1)N=C[C@]1(O3)N(C)c2ccccc2C1(C)C returned E coli Lon inh -8, Bcl-xL primary 40*, GLD-1 RNA inh 5, MEX-5 binding 2, MCL1-BIM inh 57*, Bcl-xL conf 39* and MCL1 BIM confirm 39.
COC(=O)c1cc2c(n1S(=O)(=O)c1ccc(C)cc1)C(=O)C(=O)c1[nH]cc(C(=O)OCc3ccccc3)c1-2 was read as E coli Lon inh -5.
CSc1nc(NCCOCCO)c2sc3nc(-c4ccco4)c4c(c3c2n1)CCC4 was read as E coli Lon inh -3, Bcl-xL primary 23, GLD-1 RNA inh -9, MEX-5 binding 1, MCL1-BIM inh 69*, Bcl-xL conf 23 and MCL1 BIM confirm 67*.
For CCN(CC(=O)Nc1ccc2c(c1)OCCO2)C(=O)/C=C/c1cc(Br)ccc1OC the results were E coli Lon inh -1.
`NC1=NC(=O)/C(=C/c2ccc(-c3ccc(S(N)(=O)=O)cc3)o2)S1` gave E coli Lon inh -32, Bcl-xL primary 24, GLD-1 RNA inh 5, MEX-5 binding -40*, MCL1-BIM inh 50*, Bcl-xL conf 41* and MCL1 BIM confirm 39.
`COc1ccc(C(=O)Nc2nc3ccccc3[nH]2)cc1OC` gave E coli Lon inh 3, Bcl-xL primary -1, GLD-1 RNA inh -3, MEX-5 binding -1 and MCL1-BIM inh -2.
`COc1ccccc1NC(=O)N1CCN(C(=O)Nc2ccccc2OC)CC1` gave E coli Lon inh 0, Bcl-xL primary 6, GLD-1 RNA inh 4, MEX-5 binding 0 and MCL1-BIM inh 7.
For Cc1ccc(N2CC(C(=O)OCC(=O)Nc3c(C)cccc3C)CC2=O)cc1 (stereo unspecified) the results were E coli Lon inh -10.
Screening N#Cc1c(-c2ccc(Cl)cc2)cc(-c2cccs2)nc1SCC(=O)O returned E coli Lon inh 1, Bcl-xL primary 50*, GLD-1 RNA inh 3, MEX-5 binding 2, MCL1-BIM inh 73*, Bcl-xL conf 37* and MCL1 BIM confirm 53*.
CCc1ccc[n+](-c2nc3ccccc3nc2C(=C=[N-])C#N)c1 was read as E coli Lon inh -25, Bcl-xL primary 88*, GLD-1 RNA inh 50*, MEX-5 binding -13, MCL1-BIM inh 84*, Bcl-xL conf 21 and MCL1 BIM confirm 27.
Screening FC(F)(F)c1ccc(C2Nc3cccc4cccc(c34)N2)cc1 returned E coli Lon inh -1.
For CC1(Cc2cc(Cl)ccc2C(F)(F)F)C(=O)Nc2ccc(S(=O)(=O)NC3CCCCC3)cc21 (stereo unspecified) the results were E coli Lon inh -3.
